BAZ2B inh – inhibitors of human BAZ2B bromodomain; Q9UIF8; AlphaScreen BAZ2B-H3K14Ac peptide displacement; Potency, µM (titrated, usually from 114 µM), inactives show at the top dose activity change, negative = inhibition, actives largely listed as inhibitors; 360,000 compounds, 4.4% hits; further: potency means the concentration at half of the fitted maximal effect; on the % scale 0 is the no-effect control and ±100 the full control effect; nearly all actives have a fitted effect of over 60% in size
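Inhibition is scored as reduced AlphaScreen emission. The BAZ2B/b-H3(5-23)K14Ac complex (50 nM each) in PBS pH 7.4, 0.01% Tween-20 meets compound (up to 110 uM) for 30 min at RT before bead addition.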
HP1b chromo inh – HP1-beta chromodomain-methylated histone interaction inhibition | P83916 | AlphaScreen HP1-beta / biotin-H3K9me3 peptide binding | 390,000 compounds, 0.56% hits | Potency, µM (doses to about 114 µM), inactives show at the highest dose activity change, negative = inhibition, most hits filed as inhibitors; further: potency means the concentration at half of the fitted maximal effect; nearly all actives have a fitted effect of over 70% in size
Target sequence (P83916 whole entry, looked up): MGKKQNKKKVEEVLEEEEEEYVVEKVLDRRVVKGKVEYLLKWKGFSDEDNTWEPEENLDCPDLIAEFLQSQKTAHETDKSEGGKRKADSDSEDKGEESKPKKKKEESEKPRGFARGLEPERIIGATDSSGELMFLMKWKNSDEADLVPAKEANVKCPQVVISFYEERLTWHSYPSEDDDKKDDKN
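Compound inhibition of the preformed complex between 50 nM HP1-beta and 50 nM biotinylated H3K9me3 peptide was read by AlphaScreen. Buffer was PBS pH 7.4 with 0.01% Tween-20. Incubations ran 30 min at room temperature, with 10 ug/mL donor/acceptor beads.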
PLK1 PBD inh – PLK1 (human) polo-box domain binding inhibition. P53350. Plk1 PBD binding of FITC phosphopeptide, fluorescence polarization. Potency, µM, inactives show max response, negative = inhibition, hits mostly inhibitors. 360,000 compounds, 2.8% hits. AID 720504; further: potency means the concentration at half of the fitted maximal effect; series mostly up to about 57 µM; on the % scale 0 is the no-effect control and ±100 the full control effect; nearly all actives have a fitted effect of over 65% in size
PI5P4Ka inh – PI5P4K alpha (human) kinase inhibition; 330,000 compounds, 1.2% hits; max response, %; PI5P4Kalpha enzyme, ADP-Glo luminescence, 60 min; hits give low values; P48426; active means max response of -50% or lower; inconclusive means between -30% and -50%; inactive means -30% or higher; further: value at the top dose of about 77 µM; on the % scale 0 is the no-effect control and ±100 the full control effect
Target sequence (P48426 whole entry, looked up): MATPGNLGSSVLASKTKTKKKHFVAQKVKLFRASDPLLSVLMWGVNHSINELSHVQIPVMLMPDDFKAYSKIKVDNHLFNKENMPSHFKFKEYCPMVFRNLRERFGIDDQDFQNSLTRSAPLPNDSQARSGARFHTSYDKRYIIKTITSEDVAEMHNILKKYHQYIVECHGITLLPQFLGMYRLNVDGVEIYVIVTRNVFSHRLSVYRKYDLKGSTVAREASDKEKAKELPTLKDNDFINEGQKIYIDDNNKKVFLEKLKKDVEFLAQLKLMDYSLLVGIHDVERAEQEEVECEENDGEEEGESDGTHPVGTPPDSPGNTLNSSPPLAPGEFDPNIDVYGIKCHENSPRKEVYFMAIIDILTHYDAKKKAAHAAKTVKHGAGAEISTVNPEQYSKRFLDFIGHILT
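Reactions run in 0.038 M HEPES pH 7.4, 0.28 mM EGTA, 0.1% CHAPS and 5% DMSO, with PI5P4Kalpha, substrate, compound and 5 microM ATP final, one hour at room temperature. Readout is ADP-Glo luminescence.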
JMJD2A Tudor inh – inhibitors of human JMJD2A Tudor domain | AlphaScreen JMJD2A-Tudor / H3K4me3 peptide binding | Potency, µM (highest dose often 114 µM), for the others: top-dose activity change, negative = inhibition, actives largely listed as inhibitors | 390,000 compounds, 4.4% hits; further: potency means the concentration at half of the fitted maximal effect; on the % scale 0 is the no-effect control and ±100 the full control effect; nearly all actives have a fitted effect of over 50% in size
G9a block – G9a (human) methyltransferase inhibition. G9a H3K9 monomethylation, AlphaScreen, 2 h. Potency, µM (doses to about 102 µM), inactives show at the highest dose activity, negative = inhibition, usual class: inhibitors. 350,000 compounds, 8.8% hits; further: potency means the concentration at half of the fitted maximal effect; on the % scale 0 is the no-effect control and ±100 the full control effect; nearly all actives have a fitted effect of over 75% in size
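Step 1: enzyme (final 20 nM) with compound, 15 min RT. Step 2: substrate peptide 500 nM and SAM 20 uM, 2 h RT. Step 3: anti-H3K9me1 antibody and AlphaScreen beads, 10 min, then plate read.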
Numbers without * were called inactive; u = inconclusive; x = not tested or not shown; [ ] = remark or other dose. The list is not random: actives were taken first. Their share in the collection is about 12%. Unless noted, the call rests on the fitted dose curve; in most records, active means well fitted curve in the direction sought with a large enough effect; inconclusive means small, poorly fitted or top-dose-only effect, or another doubt; inactive means no such curve, though single readings can be large; an effect the other way counts as inactive or inconclusive.

SMILES	BAZ2B inh	HP1b chromo inh	PLK1 PBD inh	PI5P4Ka inh	JMJD2A Tudor inh	G9a block
CC(=O)Nc1ccc(OCC(O)Cn2c3ccccc3c3ccccc32)cc1 (centres undefined)	-8%	9%	7%	3	-26%	-18%
Cc1ccccc1CS(=O)(=O)c1nnc([C@H](Cc2ccccc2)NC(=O)OC(C)(C)C)o1	29%	32%	7.5µM*	x	-12%	40µM*
CCOC(=O)c1c(/N=C/N(C)C)sc(C)c1C	-18%	28%	-11%	4	-16%	u
O=C(C1=NN[C@@H]2C(=O)N(c3ccccc3C(F)(F)F)C(=O)[C@H]12)c1cnccn1	-23%	65%	1%	-3	-2%	u
COC(=O)c1cc(CSc2nnc(NC3CCCCC3)s2)oc1C	u	19%	-11%	6	89µM*	u
C(=N/n1c2ccccc2c2ccccc21)/c1ccco1	8.9µM*	35µM*	-10%	13	u	u
O=C(COC(=O)C1CCN(c2ccc(C(F)(F)F)cn2)CC1)Nc1cccc(F)c1	6%	116%	4%	18	7%	u
O=C(c1ccc(S(=O)(=O)N2CCCCC2)cc1)N1CCN(CCN2C(=O)c3cccc4cccc(c34)C2=O)CC1	x	0%	2%	10	-17%	u
COC(=O)c1cc(NC(=O)c2oc(=O)c3ccccc3c2-c2ccccc2)cc(C(=O)OC)c1	x	10%	x	x	-15%	4%[59 µM]
NC(=S)N/N=C\c1c(OCc2ccccc2Cl)ccc2ccccc12	u	2%	-16%	0	u	-43%
COc1ccc(/C=C2\SC(=O)N(CCNC(=O)Cc3coc4cc(C)ccc34)C2=O)cc1OC	-38%	10%	-11%	-1	-28%	10µM*
Cc1c(NC(=S)Nc2cccc(Cl)c2)c(=O)n(-c2ccccc2)n1C	3%	7%	-8%	2	-8%	-26%
O=C(O)c1cc(-c2ccccc2)nn1Cc1ccccc1	x	44%	x	x	-12%	-20%[59 µM]
CC1(C)CC(=O)C2=C(C1)NC(Nc1nc3ccccc3o1)=NC21CCCC1	4%	-10%	27µM*	x	u	12%[59 µM]
S=c1[nH]ncn1NCc1ccc(Cl)cc1Cl	-3%	28%	-10%	-1	32µM*	2.8µM*
CCc1ccc(OCC(O)CN2CCN(c3ccccn3)CC2)cc1 (centres undefined)	-8%	6%	-3%	1	-28%	x
O=C(O)c1ccc(/C=N/Nc2ccc(F)cc2F)cc1	-22%	6%	-18%	-7	-29%	35µM*
O=C(Cc1ccccc1)NC1CCN(C(=O)NCc2ccccc2)CC1	5%	-15%	27µM*	-6	0%[11.4 µM]	15%[12.7 µM]
Cc1c(NC(=O)CSc2nnc(COc3ccccc3)n2-c2ccccc2)c(=O)n(-c2ccccc2)n1C	9%	21%	6%	7	-9%	7%[59 µM]
Cc1ccc(NC(=S)NNC(=O)c2nn(C)cc2Cl)cc1	18%[57.1 µM]	25%	-8%	-10	-9%	35µM*
CCC1CC2(C)NC(=O)c3c(sc4c3CC(C)(C)OC4)N2C1=O (centres undefined)	-24%	u	12µM*	-30	-32%	32µM*
Cc1ccc(NC(=O)COC(=O)c2sccc2C)cc1S(=O)(=O)N1CCOCC1	1%	43%	-5%	2	-10%	50µM*
CC1=NN(C(C#N)c2c(C)nn(Cc3ccccc3)c2C)C(C)(C)C1 (centres undefined)	-5%	29%	-11%	5	u	35µM*
COCCCNC(=O)C1CCN(c2nnc(-n3cccc3CNc3ccc(C)cc3)s2)CC1	u	13%	x	x	-17%	-5%[59 µM]
CCOc1cc(N2CCOCC2)c(OCC)cc1NC(=O)CN1CCC(Cc2ccccc2)CC1	32µM*	25µM*	-12%	2	22µM*	50µM*
SMILES	BAZ2B inh	HP1b chromo inh	PLK1 PBD inh	PI5P4Ka inh	JMJD2A Tudor inh	G9a block
COc1ccccc1/C=C/c1nc(S(=O)(=O)c2ccccc2)c(NCCN(C)C)o1	-18%	29%	30µM*	-16	u	u
COC(=O)C1=C(C(=O)OC)C(c2cc(Br)ccc2O)c2sc(=O)[nH]c2S1 (centres undefined)	u	-4%[57 µM]	3µM*	-19	-27%	3.2µM*
CS(=O)(=O)N(CC(=O)N1CCN(c2ccccc2)CC1)Cc1ccc(Cl)cc1	-5%	4%	-13%	x	-31%	u
O=C(Nc1ccccc1Sc1ccccc1)c1cnn2c1NC(=C1CC1)C=C2C(F)(F)F	x	10%	x	x	x	x
CCOC(=O)c1c(-n2cnnn2)sc2c1CCCC2	0%	26%	-8%	-4	6%	-41%
COC(=O)c1ccc(-n2cc(-c3ccc(OC)cc3)[nH]c2=S)cc1	-10%	13%	6.7µM*	1	-16%	1.1µM*
S=C1NCCOCCOCCOCCN1	-1%	29%	-1%	-7	2%	-59%
CCC(=O)Nc1nnc(SCC(=O)NC2CCCC2)s1	7%	21%	-4%	-6	-5%	u
CC(=O)NC(CC(=O)NCCN1C(=O)S/C(=C\c2ccccc2)C1=O)c1ccccc1 (centres undefined)	-3%	21%	-8%	-5	-16%	56µM*
COc1ccc2cc(S(=O)(=O)N3CCCC3)ccc2c1	37%	3%	-6%	0	2%	u
CCn1c(-c2cc(OC)c(OC)c(OC)c2)n[nH]c1=S	-8%	42%	1%	-8	7.9µM*	u
Cc1ccc(O)c(CNc2cccc(C)n2)c1	-35%	-6%	8%	-3	-28%	x
O=C(O)c1cccc(Nc2ncnc3sccc23)c1	-14%	33%	-15%	-28	-6%	40µM*
O=C(O)[C@@H](O)[C@@H](O)[C@H](O)[C@H](O)CO	x	x	x	x	x	24%[59 µM]
COC(=O)C1=C(CSc2nncn2C)NC(=O)NC1c1cc(C)ccc1C (centres undefined)	10%	35%	-7%	-8	-13%	22µM*
CCOc1ccc2nc(N(CCCN(C)C)C(=O)c3ccc(S(=O)(=O)N4CCCC4)cc3)sc2c1	u	8%	-22%	-1	-8%	u
Cc1ccc(-c2nnn(CC(=O)N(c3ccc4c(c3)OCCO4)C(C(=O)NCC3CCCO3)c3ccc(F)cc3)n2)o1 (centres undefined)	-9%	0%	-20%	4	-18%	-6%
Cn1c2cc(Br)sc2c2cnn(Cc3c(F)cccc3F)c(=O)c21	8%	x	x	x	x	-31%[12.7 µM]

Assay outcomes from PubChem.
